The values below come from ChEMBL document CHEMBL4513216, “Probing the Open Global Health Chemical Diversity Library for Multistage-Active Starting Points for Next-Generation Antimalarials” (ACS Infect Dis, 2020).

In all, about 69,000 compounds went through this assay and about 8,600 (12%) showed an effect of 50% or more. The sample holds strong results, similar compounds and a random draw of the others, so the mix is not that of the screen.

The assay has as its system Plasmodium berghei. Briefly: Screen against P. berghei liver stage (PbLuc), transformed with Luciferase, at 10uM. It is filed as functional, HepG2. Conditions: tested at 10 uM.
Regarding `Fc1cccc(-n2ccc(CN3CCCC3Cn3cccn3)n2)c1` (stereo not given), the INHIBITION is -31.8%.
Under `Cc1ccc2cc(CNCCN3CCCC3)c(=O)[nH]c2c1` stands 39.7%.
Under `O=C(NCc1ccc2c(c1)CCCO2)c1ccc(C2CCNC2)cc1` (stereo not given) stands 50.4%.
`O=C(NCc1ccc2c(c1)CCCO2)c1ccccc1C1CCNC1` (stereo not given): the INHIBITION was -26.1%.
Under `O=C(NCc1ccc2c(c1)CCCO2)C1CNCCO1` (stereo not given) stands 12.9%; under `Cc1noc(CCCC(=O)NCCc2cc3ccccc3[nH]2)n1`, 7.18%.
Under `CC(=O)N[C@@H]1C[C@H](c2ccc(OCCO)cc2)OC2(CCOCC2)C1` stands 18.3%; under `Cc1nc(CN2CCC3(CC2)CCN(C(=O)c2cscn2)C3)cs1`, 75.4%.
In the case of `Cc1cnc(N2CC3(CCN(C(=O)c4cccnc4)C3)C2)nc1` it was 22.2%.
In the case of `O=C(c1cscn1)N1CCC2(CCN(Cc3nccs3)CC2)C1`, the INHIBITION was found to be 14.8%.
Consider `Cc1ccc(CN2CC3(CCN(C(=O)c4cscn4)C3)C2)o1`, for which the INHIBITION amounted to 54.7%.
Under `Cc1ccc(CN2CC3(CCN(C(=O)c4cccnc4)C3)C2)o1` stands 71.1%; under `Cc1noc(C)c1CN1CCC2(CC1)CCN(C(=O)c1cscn1)C2`, 40.8%; under `O=C(c1cscn1)N1CCC2(CN(Cc3ccoc3)C2)C1`, 34.4%.
Consider `Cc1ccc(CN2CC3(CCN(C(=O)c4cscn4)C3)C2)s1`, for which the INHIBITION was found to be 35.1%.
On to `Cc1ccc(CN2CCC3(CC2)CCN(C(=O)c2cccnc2)C3)o1`, for which the INHIBITION was found to be 34%.
For the molecule `CNC(C(=O)OC)c1cc(F)ccc1F` (stereo not given), the INHIBITION was -0.219%.
In the case of `Cn1cc(CN2CCC[C@]3(C(=O)O)CN(c4ncccn4)C[C@@H]3C2)cn1` it was -44.2%.
In the case of `Cc1ccc(NC(=O)C2CSCN2C(=O)c2ccncc2)c(C)c1` (stereo not given) it was 16.1%.
Under `CC(C(=O)NCc1ccc(N2CCCCCC2)nc1)S(C)(=O)=O` (stereo not given) stands -12.2%; under `O=S(=O)(c1ccccc1)N1CCOC(Cn2ccnc2)C1` (stereo not given), -12.3%.
For the molecule `Cc1ccc(CN2CC(C(=O)Nc3ccccc3)C3(CCOCC3)C2)o1` (stereo not given), the INHIBITION is recorded as -24.9%.
For `O=C(c1cscn1)N1CC[C@@H]2[C@@H]1CCN2C1CCOC1` (stereo not given in full), the INHIBITION is reported as 12.6%.
Consider `O=C(Cc1ccccn1)N1CCN2C[C@H](Oc3cccc(F)c3)C[C@H]2C1`, for which the INHIBITION is on record as 33%.
Under `O=C(c1cccnc1)N1CCN2C[C@H](Oc3cncnc3)C[C@H]2C1` stands 55.5%; under `O=C(Cc1ccccn1)N1CCN2C[C@H](Oc3cncnc3)C[C@H]2C1`, 67.2%.
For `O=C(c1ccnnc1)N1CCN2C[C@H](Oc3cccnc3)C[C@H]2C1`, the INHIBITION is -10.2%.
In the case of `O=C(c1ccc(F)cc1)N1CCN2C[C@H](OCc3ccccn3)C[C@H]2C1` it was -1.71%.
With `O=C(c1ccncc1)N1CCN2C[C@H](Oc3cncnc3)C[C@H]2C1`, the INHIBITION is 23.3%.
For `O=C(c1ccnnc1)N1CCN2C[C@H](OCc3ccccn3)C[C@H]2C1`, the INHIBITION is given as -5.05%.
In the case of `O=C(c1ccco1)N1CCN2C[C@H](Oc3cncnc3)C[C@H]2C1` it was -5.63%; in that of `Cc1ccc(O[C@@H]2C[C@H]3CN(C(=O)Cc4ccccn4)CCN3C2)cc1`, 84.7%.
With `O=C(Cc1cccc(F)c1)N1CCN2C[C@H](Oc3cncnc3)C[C@H]2C1`, the INHIBITION is on record as 39.4%.
As to `Cc1ccc(O[C@@H]2C[C@H]3CN(C(=O)c4cnccn4)CCN3C2)cc1`, the INHIBITION was -28.8%.
Take `O=C(Cc1ccccn1)N1CCN2C[C@H](OCCN3CCCC3)C[C@H]2C1`: the INHIBITION is on record as 68.4%.
Regarding `Cc1cnn(CCNCc2ccc(OCc3csc(C)n3)cc2)c1`, the INHIBITION turned out to be -37.9%.
On to `Cc1csc2c(C3CCCN(C(=O)CCCn4cncn4)C3)nc(C)n12` (stereo not given), for which the INHIBITION is -1.16%.
Consider `C[C@H]1CN(C(=O)N(C)C)C[C@@]12CCN(c1ccsc1)C2=O`, for which the INHIBITION is 36.9%.
Under `c1ccc(CCc2noc(CN3CCC(N4CCSCC4)CC3)n2)cc1` stands 7.97%.
Under `CCc1cc(NC2CCC(N)CC2)n2nc(C)c(C)c2n1` (stereo not given) stands 14.1%.
For the molecule `Cc1cc(C(=O)NCC(F)(F)F)c2c(C3CCCN3)noc2n1` (stereo not given), the INHIBITION was 30.8%.
In the case of `CC(NC(=O)NCc1ccoc1)c1ccc2c(c1)CC(=O)N2` (stereo not given) it was -55.4%.
Regarding `O=C1NCCO[C@H]2CN(C(=O)Cc3ccco3)CC[C@@H]12`, the INHIBITION is -2.26%.
Take `O=C(CN1CCOCC1)N1CCC(c2cc(N3CCCC3)ncn2)CC1`: the INHIBITION stood at -85.6%.
In the case of `NC(=O)C1CCN(C(=O)NC2CCc3cc(F)ccc32)CC1` (stereo not given) it was 17%.
`CC(C)(O)CCc1ccc(C(=O)N2Cc3cnn(CCO)c3C2)cc1`: the INHIBITION came to 73%.
Under `FC1(F)CCNCC12CCN(c1cccnc1)C2` (stereo not given) stands 33%.
Under `Cc1cnc(N2CCCC3(CCOCC3)C2)nc1` stands -22.1%; under `CCn1cc(C(=O)NC2CCN(S(C)(=O)=O)CC2)c2ccccc21`, 2.37%; under `CCN(Cc1cnn(C)c1)C[C@H]1CC[C@@H](Cc2cccc(CN)c2)O1`, 15.1%.
Consider `CN1C(=O)CCCC12CCCN(C(=O)c1cc(F)cc(F)c1)C2` (stereo not given), for which the INHIBITION was found to be 33.4%.
In the case of `CC(C)c1nc(C2CCCN(C(=O)CCCn3cccn3)C2)no1` (stereo not given) it was -29.8%; in that of `COc1ccc(C(=O)C2CCCN(c3cc(C#N)ccn3)C2)cc1OC` (stereo not given), 42.1%.
Under `O=C(NCCNc1ncccn1)C1CC(=O)N(Cc2ccccc2)C1` (stereo not given) stands -24.2%; under `CC(C)NC(=O)N1C[C@H](OCc2cccnc2)[C@H]2COC[C@H]21`, -18.2%.
In the case of `COc1ccc(OC)c(-n2c(COC(C)C)n[nH]c2=O)c1` it was 45.4%.
With `CN(C)[C@@H]1CCN(C(=O)c2ccsc2)[C@H]1Cc1cccnc1`, the INHIBITION is on record as 38.1%.
In the case of `Cc1cnc(CNC(=O)N(CCCO)C2CCc3ccccc32)s1` (stereo not given) it was 38.5%.
Under `CCOc1cccc(CNC2CCCN(Cc3noc(C)n3)C2)c1` (stereo not given) stands 47%; under `Cc1ccc(NCCNC(=O)C2Cc3cc(C)c(C)cc3O2)nn1` (stereo not given), 55%; under `Fc1cnc(N2CCC3(CC2)CN(Cc2cccs2)CCO3)nc1`, 60.3%.
Take `CNc1nc(C(=O)N2CCCN(c3ccnc(C)c3)CC2)cs1`: the INHIBITION amounted to -10.6%.
In the case of `COC(C)c1cccc(NCc2ccsc2)c1` (stereo not given) it was 32.8%; in that of `CN1CC[C@H]2CN(C(=O)c3csc(Cc4ccccc4)n3)C[C@H]21`, 22.9%.
On to `Cc1noc(CN2C[C@@H]3CC[C@H]2CN(C2Cc4ccccc4C2)C3)n1`, for which the INHIBITION is 30.9%.
Under `CCCC1(CO)CCCN(c2ncccc2F)C1` (stereo not given) stands -29.9%.
Regarding `Cc1nn(C)cc1CN(C)c1nccc(-c2cn(C)nc2C)n1`, the INHIBITION is 28%.
Under `Cc1ccc(OCc2nc(CNCCn3cccn3)cs2)cc1` stands -24.1%.
In the case of `O=C(O)[C@@H]1CN(C(=O)Cc2ccccc2Cl)C[C@H]1C1CC1` it was 79.2%; in that of `CC(C)CCNc1c(C#N)c2c(c3nncn13)CN(C)CC2`, 60.7%.
In the case of `Cc1sc(CNS(N)(=O)=O)nc1-c1ccc(Cl)cc1` it was -20.6%; in that of `CN(Cc1cnn(C)c1)c1nccc(-c2cc(C(=O)O)ccn2)n1`, 33%.
Turning to `Fc1ccccc1Cc1noc(CN2CC[C@@H]3CCCC[C@H]3C2)n1`, the INHIBITION is recorded as 38.4%.
For the molecule `O=C(CCn1cncn1)NCC(c1ccco1)N1CCCC1` (stereo not given), the INHIBITION is -49.5%.
In the case of `COCCC1(C(=O)O)CCCN(Cc2cc3c(cc2Cl)OCO3)C1` (stereo not given) it was 58.5%; in that of `O=C(NCC1CC1)[C@@H]1CCO[C@@H]2CCN(Cc3ccc(F)cc3)C[C@H]21`, -10.3%.
In the case of `COc1ccccc1Oc1ncccc1CNC(=O)C1COC(=O)N1` (stereo not given), the INHIBITION was 41.3%.
Under `O=C1CCC2(CCOC2)CN1Cc1nncn1CCc1ccccc1` (stereo not given) stands 10.1%; under `CC1(C)Cc2nc(C(C)(C)C)ncc2C(NC(=O)Cc2nnn[nH]2)C1` (stereo not given), -0.71%; under `COCC1CN(C(=O)Nc2cc(Cl)ccc2F)CCO1` (stereo not given), 8.13%.
For the molecule `Cc1ncncc1C(=O)NCCn1nc2ccccn2c1=O`, the INHIBITION stood at 12.915%.
With `c1ccc(CN2CCOC3(CCN(c4ncccn4)CC3)C2)nc1`, the INHIBITION came out at 14.2%.
In the case of `CCC(C)[C@H](NC(=O)c1cc(Br)ccc1-n1cnnn1)C(=O)OC` (stereo not given in full) it was 34.7%.
As for `Cc1ccc(C(CNCc2ccncc2)N2CCOCC2)s1` (stereo not given), the INHIBITION turned out to be -33.2%.
Turning to `Fc1cccc(-c2nc(CN3CCCC3Cn3cncn3)co2)c1` (stereo not given), the INHIBITION is on record as 7.12%.
Regarding `CN(C)C(=O)c1cnn2c1OCCC2`, the INHIBITION amounted to 60.6%.
Under `Cc1cnn(CCNCc2ccc(OCc3noc(C)n3)cc2)c1` stands 66.3%.
On to `CCOC(=O)[C@]12CCCN(Cc3nccs3)C[C@H]1CN(CCOC)C2`, for which the INHIBITION was determined as -14.4%.
As to `Cn1c(C(=O)NC2CC2)nc2c1CCN(c1ncccn1)C2`, the INHIBITION is 21.6%.
Consider `Cc1ccc(C(=O)N2CCN(CCCSCC#N)CC2)o1`, for which the INHIBITION was 0.139%.
In the case of `CNC(=O)[C@@H]1CN(C(=O)C(C)C)C[C@H]1c1ccnc(N2CCCC2)n1` it was 21.7%; in that of `COCCN1CCCC12CCN(C(=O)CC1CCCC1)CC2`, 32.4%.
As for `O=C(Nc1ccc(Cn2cccn2)cc1)N1CCC2(CC1)OCCO2`, the INHIBITION is reported as 41%.
In the case of `CC[C@H](C)[C@H](NC(=O)c1ccc(-n2cnnn2)cc1)C(=O)OC` it was 61.2%; in that of `Cc1ccc(CN(C)C(=O)Cn2nc(-c3ccc(F)cc3)oc2=O)cc1`, 30.8%.
In the case of `Cc1cc(CN(Cc2ccccc2)C2CC2)on1` it was 33.7%; in that of `Cc1cc(F)ccc1-c1ccccc1CC1CNCCNC1=O` (stereo not given), 71.2%; in that of `CCC(C(=O)NCCc1ccn(-c2ccccc2)n1)N1CCCC1=O` (stereo not given), -21%.
Under `COc1ccc(OCCNCCn2cccn2)cc1` stands 0.932%; under `Cc1ccccc1CNC(=O)Cn1nc(-c2ccc(F)cc2)oc1=O`, 50.15%; under `Cc1nnc(CN2C[C@@H]3CC[C@H]2CN(C2Cc4ccccc4C2)C3)o1`, 66.1%.
Regarding `O=C1Nc2ccccc2CNC12CCN(CC1CCCC1)CC2`, the INHIBITION amounted to 30%.
In the case of `O=C(N1CCCO1)[C@@]12CCO[C@@H]1CCN(C1CCCCC1)C2` it was 13%.
In the case of `O=C(C1CCN(c2nc3nc[nH]c(=O)c3s2)CC1)N1CCCCC1` it was 37.4%; in that of `NC(=O)C1CN(c2ccc3c(Cl)ccnc3c2F)CCO1` (stereo not given), -22.4%.
